Screening results deposited in PubChem by National Center for Advancing Translational Sciences (NCATS).
This is a sample that favours compounds with a hit; in the whole collection about 13% have one here.
HCV inh – HCV inhibition. Huh7.5.1 HCVcc-Cre infection, luciferase reporter, 44 h. Potency, µM (highest dose often 41.8 µM), for inactives: at the highest dose activity change, negative = inhibition, usual class: inhibitors. actives 3.4% (n = 340,000); note: potency is the fitted concentration of half-maximal effect
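After 44 h co-culture of compound, cells and HCVcc-Cre (~0.5 moi), substrate is added for 15 min at room temperature and luciferase measured over 15 sec. Cells were seeded at 1,000/well and pre-cultured 4 h.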
HCMV antiviral – blocks human cytomegalovirus replication; HFF cells, HCMV-luciferase reporter, 72 h; stronger effect = lower value; activity change, negative = inhibition, % at 57.5 µM; actives 4.5% (n = 410,000); AID 1259415; in the data active = activity change below about -60%; inconclusive = no clear call, values can overlap the other calls; inactive = above about -39%
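Human foreskin fibroblasts infected with luciferase-reporter HCMV at MOI 1 PFU/cell, compounds at two doses. Luciferase measured 72 h post infection; normalized to buffer-only basal and Salinomycin (10uM) controls.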
Pf growth 96h – P. falciparum growth inhibition at 96 hours; Potency, µM (top dose mostly 28.7 µM), for the others: top-dose activity change, negative = inhibition, most hits filed as inhibitors; actives 6.9% (n = 320,000); P. falciparum luciferase reporter growth, 96 h; note: potency is the fitted concentration of half-maximal effect
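Plates of compound plus infected erythrocytes (2% hematocrit, 0.05% parasitemia final) incubate 96 hours, 37 C, 5% CO2. Detection reagent added; reduced luminescence from the parasites' luciferase reporter flags inhibition.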
Pf growth 48h – inhibits P. falciparum growth in the first generation, 48 h; P. falciparum luciferase growth in erythrocytes, 48 h; Potency, µM (highest dose often 28.7 µM), inactives show at the top dose activity change, negative = inhibition, usual class: inhibitors; actives 5.9% (n = 310,000); AID 504832; note: potency is the fitted concentration of half-maximal effect
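Luciferase-expressing P. falciparum in infected erythrocytes (2% hematocrit, 0.1% parasitemia final) in RPMI 1640/0.5% Albumax were exposed to compound for 48 hours at 37 C, 5% CO2; growth read as luminescence.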
* hit, by the source's call; u = inconclusive; x = no result given; [ ] = another dose, or the depositor's remark. Unless noted, calls come from the whole dose curve; as a rule, active = well fitted inhibition curve with a large enough effect; inconclusive = small, poorly fitted or top-dose-only effect, or another doubt; inactive = no such curve, though single readings can be large or run the other way. % is set by controls: 0 for no effect and ±100 for the full control effect.

SMILES	HCV inh	HCMV antiviral	Pf growth 96h	Pf growth 48h
Cn1c(SCc2nnc(-c3ccccc3)o2)nc2ccccc21	8.0%	6.8	-10.1%	-9.8%
CC(C)C[C@@H](CN1CCCC1CN1C(=S)NC[C@@H]1Cc1ccccc1)N1C[C@H](Cc2ccc(O)cc2)N(CCc2ccccc2)C1=S (some centres undefined)	x	-29.9	x	x
COc1ccc2c(c1)C(n1c(C)ccc1C)C(=O)N2Cc1ccc(C(F)(F)F)cc1 (centres undefined)	x	14.4	x	x
O=C1c2cccc(O)c2C(=O)c2c(O)cccc21	-18.2%[8.37 µM]	x	38.3%	43.0%
CC1(C)Cc2c(sc(NC(=O)C(C)(C)C)c2C#N)C(C)(C)N1	8.9%	57.1	3.29µM*	u
COc1ccc(CCNC(=O)Cn2c(=O)c3cccn3c3ccccc32)cc1OC	x	37.8	x	x
Clc1ccc(N2N=C(c3cccs3)CC2c2ccco2)cc1 (centres undefined)	-4.3%	-15.2	2.62µM*	38.5%
Cc1ccc([C@@H]2CC=C(C(=O)O)[C@H](c3ccc(Cl)cc3)N2S(=O)(=O)c2ccccc2C)cc1	46.0%	-17.4	x	x
CC(NC(=O)C1CCCN(C(=O)c2ccc(Cl)cc2)C1)c1cccc(C(F)(F)F)c1 (centres undefined)	u	3.7	u	13.1µM*
COc1ccc(CN2C(=O)C(C)Nc3ncnc(N4CCN(c5ccccc5)CC4)c32)cc1 (centres undefined)	-26.1%	-13.0	x	x
COc1ccccc1NC(=O)C(CC(C)C)NC(=O)C1CCCCC1 (centres undefined)	6.5%	-20.0	8.28µM*	x
COc1ccccc1CNC(=O)C(=O)NCC(c1cccs1)S(=O)(=O)c1ccccc1 (centres undefined)	x	5.5	x	x
CCC(CC)CN1CCC(CN2C(=S)NC[C@@H]2Cc2ccccc2)CC1	x	-4.4	x	x
CC1CC2CCCC(O)=C2C(=O)O1 (centres undefined)	11.3%	-60.6*	x	x
Clc1cccc(-c2cc3nc4c(c(N5CCNCC5)n3n2)CCCC4)c1	4.9%	x	-6.0%	87.0%
COc1ccc(-n2ccnc(NCCc3ccc(S(N)(=O)=O)cc3)c2=O)cc1Cl	x	-14.7	x	x
NC(=S)N=Nc1ccc(NN=C(N)N)cc1	-29.0%	68.3	u	1.2µM*
Cc1ccc(NC(=O)CSc2nnc(Cc3ccccc3)o2)cc1	5.8%	59.3	11.7µM*	96.6%
COc1ccc(-n2cnnc2SCC(=O)Nc2cc(C(C)(C)C)nn2-c2ccccc2)cc1	-3.0%	-96.5*	u	x
COc1ccc(CNC(C)C23CC4CC(CC(C4)C2)C3)c(OC)c1OC (centres undefined)	u	-61.0*	9.28µM*	11.7µM*
Cc1ccccc1S(=O)(=O)Cc1ccc(C(=O)NCCN(Cc2ccccc2)C(C)C)o1	-5.6%	-24.6	-8.8%	5.22µM*
Cc1ccc(OCC(=O)Nc2nc(-c3ccccn3)cs2)c(C)c1	0.9%	x	u	-18.3%
COc1ccc(OCc2nc3ccc(S(=O)(=O)Nc4ccccc4Cl)cc3[nH]2)cc1	-25.2%	-5.7	-15.9%	4.1%
CSc1cccc(CN2CCC(CCC(=O)NC3CC3)CC2)c1	1.7%	34.3	-12.8%	7.6%
Cc1ccc(Nc2ccc(N3CCN(C(=O)c4ccc([N+](=O)[O-])cc4)CC3)nn2)cc1	x	31.0	x	x
SMILES	HCV inh	HCMV antiviral	Pf growth 96h	Pf growth 48h
COc1ccccc1-c1n[nH]c(=S)n1N	3.6%	14.7	-8.7%	-1.2%
O=C(CCCO)c1ccc2c(c1)OCCO2	16.1%	23.8	1.8%	18.7%
COc1ccc(C(=O)NCCn2cc(SCC(=O)NCC3CCCO3)c3ccccc32)cc1OC (centres undefined)	u	-22.9	6.57µM*	8.28µM*
O=S(=O)(CC(CN1CCCCC1)N1CCCCC1)c1ccc2ccccc2c1 (centres undefined)	25.3%	-73.1*	20.2%	0.0%
COC(=O)c1ccc(COC(=O)c2ccc(CO)cc2)o1	14.7%	-6.8	7.7%	1.0%
CN1Cc2c(N3CCOCC3)nc3sc(C#N)c(N)c3c2CC1(C)C	-8.5%	31.7	u	u
CC(=O)Nc1cccc(NC(=O)CSc2ncc(C(=O)Nc3ccccc3)c(=O)n2C)c1	11.2µM*	9.5	3.5%	u
CCCCCCCNC(=O)C1(CC2CC(c3ccc(Cl)cc3)=NO2)CCN(C(=O)CCCCCBr)CC1 (centres undefined)	-2.5%	31.0	11.7µM*	32.0%
CCc1cccc(CC)c1NC(=O)C1CN(S(=O)(=O)c2ccccc2)CCN1S(=O)(=O)c1ccccc1 (centres undefined)	12.6µM*	-35.4	u	u
COc1cccc(-n2cc(C(=O)OCc3ccc(F)c(F)c3)c3ccccc3c2=O)c1	x	8.4	x	x
Cn1c2ccccc2c2nnc(SCc3nnc(-c4ccccc4)o3)nc21	x	x	4.15µM*	9.4%
COc1cccc(-c2nc(S(=O)(=O)c3ccccc3)c(NCc3ccccc3)o2)c1	x	-3.0	x	x
COc1ccc(-c2cc(C(=O)N/N=C/c3sccc3C)c3ccccc3n2)c(OC)c1	u	-63.2*	11.7µM*	x
CCC(C)(C)c1ccc(OCCCC[n+]2cccc(C)c2C)c(C(C)(C)CC)c1	17.8µM*	-96.6*	0.37µM*	0.828µM*
CCN(CC)S(=O)(=O)c1ccc2oc(Nc3ccc(OC)cc3OC)nc2c1	10µM*	4.1	10.4µM*	u
Cc1ccc(N(CC(=O)NCc2ccccc2)C(=O)CCC(=O)Nc2ccccn2)cc1C	-14.5%	11.0	-3.2%	0.0%
C=CCc1cccc([C@@H]2[C@@H](C)CC[C@H]3C(=O)N4[C@@H](c5cc(OC)c(OC)c(OC)c5)c5[nH]c6ccccc6c5C[C@H]4C(=O)N23)c1	7.5%[8.37 µM]	x	u	4.15µM*
O=c1cc(-c2ccccc2Cl)oc2ccc([N+](=O)[O-])c(O)c12	19.4%	14.1	u	-0.4%
CC(=O)Nc1ccc(NC(=O)CN(c2ccc([N+](=O)[O-])cc2)S(=O)(=O)c2ccccc2)cc1	-20.0%	u	2.94µM*	22.2%
CCc1cc(=O)oc2cc(C)cc(O)c12	-20.3%	44.8	21.3%	x
O=S(=O)(NC1c2cccc3cccc(c23)C1Sc1ncccn1)c1ccc(Cl)cc1 (centres undefined)	u	-71.6*	1.1%	u
CCOc1ccc(-c2nn(-c3ccccc3)cc2/C=C(\C#N)S(=O)(=O)c2ccccc2)cc1C	u	-9.0	338.2%	u
CCN(CC)c1ccc(C(=C2C=CC(=[N+](CC)CC)C=C2)c2ccccc2)cc1	u	-100.0*	x	x
O=C(CCCN1C(=O)/C(=C\c2cccs2)SC1=S)Nc1ccccn1	25.1µM*	-96.8*	5.6%	u
CC(=O)c1cc2c(cc1NC(=O)Cc1ccsc1)OCO2	5.62µM*	43.5	-7.9%	-6.1%
O=C1CS(=O)(=O)C2(C(=O)N(Cc3ccccc3)c3ccccc32)N1c1ccccc1 (centres undefined)	x	4.2	x	x
Cc1cc(C2=NNC(=NC3CC3)SC2)c(C)n1-c1ccccc1	u	-77.0*	u	u
CCOC(=O)C1=CN(Cc2cccc(F)c2)S(=O)(=O)N(C)C1c1ccc2ccccc2c1 (centres undefined)	11.2µM*	-26.1	x	x
CC(=O)c1c(C)[nH]c(C(=O)CSc2nnc(-c3ccco3)n2Cc2ccccc2)c1C	u	1.8	0.0586µM*	u
